# Test results as given in PubChem BioAssay (NCATS).
# Records with an inconclusive call do not appear. Entries that show only a call come without a potency. Activity calls are given as the source filed them. Calls follow the shape of the dose curve; as a rule, active = well fitted cell-killing curve with a large enough effect; inconclusive = small, poorly fitted or top-dose-only effect, or effect the other way; inactive = flat fitted curve, though single readings scatter.
# Columns and labels:
# Assay in all cases: Primary qHTS to identify gynecologic anti-cancer compounds using libraries of approved drugs and bioactive compounds (AID 1345084); also: nearly all actives have a fitted effect of over 55% in size
# Es-2 = details: Gynecologic cancer cell panel viability, ATPlite luminescence, 48 h; series mostly up to 57.5 µM
# Summary of the method: (§1)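 Five-point cytotoxicity, 48 h drug exposure at 37 C, 5% CO2, on cells seeded 16 h beforehand. ATP content read by ATPlite luminescence.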
# HeLa = details: Gynecologic cancer cell panel viability, ATPlite luminescence, 48 h; series mostly up to 57.5 µM
# Summary of the method: as §1
# PA-1 = details: Gynecologic cancer cell panel viability, ATPlite luminescence, 48 h; series mostly up to 57.5 µM
# Summary of the method: as §1
# Hek293T = details: Gynecologic cancer cell panel viability, ATPlite luminescence, 48 h, control line for the selectivity index; series mostly up to 57.5 µM
# Summary of the method: as §1
# JEG-3 = details: Gynecologic cancer cell panel viability, ATPlite luminescence, 48 h; series mostly up to 57.5 µM
# Summary of the method: as §1
# OV90 = details: Gynecologic cancer cell panel viability, ATPlite luminescence, 48 h; series mostly up to 57.5 µM
# Summary of the method: as §1
# CASKI = details: Gynecologic cancer cell panel viability, ATPlite luminescence, 48 h; series mostly up to 57.5 µM
# Summary of the method: as §1
# Potency is read from the fitted curve at half-maximal effect.
smiles,measurement,setting,value
CN(C)Cc1ccc(-c2cnn3c(-c4cccc(NC(=O)c5cccc(C(F)(F)F)c5)c4)ccnc23)cc1,Potency,Es-2,inactive
same,Potency,HeLa,inactive
same,Potency,PA-1,inactive
CN(C)C(=O)COC(=O)c1cc(-c2ccc(C3CCNCC3)cc2)c2ccc(-c3ccc(C(F)(F)F)cc3)cc2c1,Potency,Es-2,inactive
same,Potency,Hek293T,inactive
same,Potency,JEG-3,inactive
C=CC(=O)Nc1ccc2ncnc(Nc3cccc(Br)c3)c2c1,Potency,HeLa,inactive
same,Potency,Hek293T,inactive
same,Potency,OV90,inactive
COc1ccc(-c2ccc3c(N4CCOCC4C)nc(N4CCOCC4C)nc3n2)cc1CO (stereo not drawn),Potency,Es-2,0.282 µM (active)
same,Potency,Hek293T,0.316 µM (active)
same,Potency,JEG-3,inactive
same,Potency,PA-1,0.282 µM (active)
Clc1ccc(Nc2nc3ccccc3c3nc(C4CCCCC4)[nH]c23)cc1Cl,Potency,CASKI,inactive
same,Potency,JEG-3,inactive
C=C(C)[C@@H]1CC=C(COC(=O)NC(=O)c2ncn3c(=O)n(C)nnc23)CC1,Potency,Es-2,20 µM (active)
same,Potency,HeLa,31.6 µM (active)
same,Potency,Hek293T,25.1 µM (active)
C=C1C(=O)O[C@H]2C[C@@H](C)[C@@H]3CCC(=O)[C@@]3(C)C[C@H]12,Potency,CASKI,7.94 µM (active)
same,Potency,HeLa,inactive
same,Potency,Hek293T,25.1 µM (active)
same,Potency,JEG-3,15.8 µM (active)
same,Potency,OV90,22.4 µM (active)
